The values below come from PubChem BioAssay (Tox21).

A short description of experiment [1]: Nuclear factor erythroid 2-related factor 2/antioxidant responsive element (Nrf2/ARE) small molecule agonists: luciferase reporter gene qHTS assay in human keratinocytes (AID 1919969). Also: nearly all actives have a fitted effect of over 35% in size. Also: potency is read from the fitted curve at half-maximal effect.
Experiment [2] has as its target Gonadotropin-releasing hormone receptor (Homo sapiens) (UniProt P30968). Description: Human gonadotropin-releasing hormone receptor (GnRHR) small molecule agonists, calcium flux assay in GnRHR-HEK293 cells (AID 1920063). Also: nearly all actives have a fitted effect of over 35% in size. The essentials:
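HEK293 cells stably expressing human GnRHR were dye-loaded for 1 h at 37 C. Compound was added in agonist mode and fluorescence (Ex/Em 480/540) recorded kinetically for 3 min. Fifteen concentrations, triplicates.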

A short description of experiment [3]: G protein-coupled receptor (GPCR) small molecule agonists, calcium flux assay: HEK293 wild type cell line counter screen (AID 1920065). An outline of the steps:
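Wild-type HEK293 cells plated 18 h, loaded with calcium dye 1 h at 37 C, then compounds added in agonist mode (ATP as positive control). Kinetic fluorescence Ex/Em 480/540 recorded 3 min at 1 sec intervals; 15 concentrations, triplicate.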

Experiment [4] is described as follows: p53 small molecule agonists, cell-based qHTS assay with rat liver microsomes (AID 1963578). An outline of the steps:
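Metabolic activation is supplied by rat liver microsomes with NADPH (each 0.5 mg/mL final). p53RE-bla cells incubate with compound 16 h at 37 C; reporter activity is measured by LiveBLAzer fluorescence.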

A short description of experiment [5]: p53 small molecule agonists, cell-based qHTS assay with human liver microsomes: qHTS cell viability counter screen (AID 1963579). Also: nearly all actives have a fitted effect of over 45% in size. Also: potency is read from the fitted curve at half-maximal effect. The essentials: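 After the 460/530 nm beta-lactamase read, CellTiter-Glo was added to the same wells and luminescence measured after 30 min at room temperature, giving viability of p53RE-bla cells treated 16 h with compounds plus microsomes and NADPH.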

The nature of experiment [6]: p53 small molecule agonists, cell-based qHTS assay: qHTS cell viability counter screen (AID 1963581). Also: nearly all actives have a fitted effect of over 45% in size. The essentials: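 p53RE-bla HCT-116 cells, compounds added 5 h after plating and incubated 16 h at 37 C. Cytotoxicity measured in the same wells as intracellular ATP by CellTiter-Glo luminescence after 30 min at room temperature.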
The nature of experiment [7]: p53 small molecule agonists, cell-based qHTS assay (AID 1963582; active = well fitted activation curve with a large enough effect in the signal ratio in the repeat runs, not every such curve was filed as active; the % refers to the signal ratio). The essentials: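 p53RE-bla reporter cells, compounds added in DMSO after 5 h plating, incubated 16 h at 37 C. Beta-lactamase read via 2 h room-temperature LiveBLAzer B/G FRET substrate, fluorescence intensity.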
For experiment [8], the target named is 5-hydroxytryptamine receptor 2A (Homo sapiens) (UniProt P28223). Description: 5-hydroxytryptamine receptor 2A (HTR2A) small molecule antagonists, cell-based qHTS assay (AID 1963586). Also: nearly all actives have a fitted effect of over 45% in size. An outline of the steps:
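Antagonist-mode intracellular calcium assay: DOI (4 nM) added after 5 min compound pre-incubation at room temperature to dye-loaded HTR2A-CHO cells. Fluorescence followed for 3 min, sampled every second.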

The target is the same in experiment [9]. Description: 5-hydroxytryptamine receptor 2A (HTR2A) small molecule agonists, cell-based qHTS assay (AID 1963587). Also: nearly all actives have a fitted effect of over 30% in size. An outline of the steps:
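HTR2A-CHO cells, plated 18 h at 37 C/5% CO2, dye-loaded 1 h at 37 C; compounds in DMSO added by pin tool (agonist mode). Intracellular calcium flux read as kinetic fluorescence on FDSS over 2 min at 1 s intervals.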

For experiment [10], the target named is Muscarinic acetylcholine receptor M1 (Homo sapiens) (UniProt P11229). The experiment in a line: Cholinergic receptor muscarinic 1 (CHRM1) small molecule antagonists, cell-based qHTS assay (AID 1963588). Also: nearly all actives have a fitted effect of over 40% in size. An outline of the steps: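 CHRM1-CHO calcium-flux assay, antagonist mode. Cells were seeded 18 h, dye-loaded 1 h at 37 C and given compound for 5 min at RT, then acetylcholine was added at 50nM. FDSS fluorescence was read 3 min; 15 concentrations, three runs.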
Muscarinic acetylcholine receptor M1 (Homo sapiens), sequence (P11229 whole entry, looked up): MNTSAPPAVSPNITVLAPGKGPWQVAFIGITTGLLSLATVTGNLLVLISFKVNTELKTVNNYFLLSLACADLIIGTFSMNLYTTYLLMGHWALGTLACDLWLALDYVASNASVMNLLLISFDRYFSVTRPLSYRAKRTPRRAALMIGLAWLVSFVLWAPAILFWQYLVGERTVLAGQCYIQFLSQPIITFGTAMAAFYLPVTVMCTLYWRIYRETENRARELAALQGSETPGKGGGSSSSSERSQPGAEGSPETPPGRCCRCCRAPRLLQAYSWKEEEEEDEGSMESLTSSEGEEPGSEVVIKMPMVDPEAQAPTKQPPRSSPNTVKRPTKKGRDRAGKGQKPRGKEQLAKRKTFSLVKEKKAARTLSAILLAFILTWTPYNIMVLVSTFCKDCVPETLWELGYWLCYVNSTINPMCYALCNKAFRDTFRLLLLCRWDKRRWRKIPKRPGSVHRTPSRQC

Experiment [11] shares this target. The experiment in a line: Cholinergic receptor muscarinic 1 (CHRM1) small molecule agonists, cell-based qHTS assay (AID 1963589). Also: nearly all actives have a fitted effect of over 35% in size. An outline of the steps:
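CHO cells stably expressing human CHRM1 were loaded with calcium dye for 1 h at 37 C, then compound was added in agonist mode. Intracellular calcium fluorescence was followed kinetically at 1 s intervals. Fifteen concentrations were tested in three independent runs.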

Experiment [12] is described as follows: cAMP Responsive Elements (CRE) small molecule agonists, cell-based qHTS assay (AID 1963590). An outline of the steps:
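CRE-bla HEK 293T cells, 2,000/well in DMEM with 10% dialyzed FBS and 25 mM HEPES, pre-incubated 18 h at 37 C, then exposed to compound 3 h at 37 C. Beta-lactamase reporter read with LiveBLAzer B/G FRET substrate after 2 h at room temperature.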

A short description of experiment [13]: cAMP Responsive Elements (CRE) small molecule antagonists, cell-based qHTS assay (AID 1963591; active = well fitted inhibition curve with a large enough effect in the signal ratio in the repeat runs, not every such curve was filed as active; the % refers to the signal ratio). The essentials: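 CRE-bla HEK293T cells plated 18 h, then given compound plus NKH477 at 0.25 uM final for 3 h at 37C. Beta-lactamase reporter read with LiveBLAzer B/G FRET substrate after 2 h at room temperature.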
Experiment [14] addresses Beta-2 adrenergic receptor (Homo sapiens) (UniProt P07550). Description: Adrenergic beta2 receptor (ADRB2) small molecule antagonists, cell-based qHTS assay (AID 1963592). Also: series mostly up to about 92 µM; nearly all actives have a fitted effect of over 50% in size. An outline of the steps: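 Cells (CHO, stable ADRB2 overexpression) incubated 18-20hr at 37C; compounds added from DMSO; agonist mix (1nM isoproterenol, 100uM IBMX, 25uM Ro-20-1724) added; 0.5hr RT; d2-cAMP and anti-cAMP-cryptate added; 1hr RT; 665/615 nm read.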

The target is the same in experiment [15]. The experiment in a line: Adrenergic beta2 receptor (ADRB2) small molecule agonists, cell-based qHTS assay (AID 1963593).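 Also: CHO cells stably overexpressing human ADRB2.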 An outline of the steps: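 CHO cells stably over-expressing ADRB2 were plated overnight at 37C, then dosed with compounds plus a stimulation mix containing 100uM IBMX and 25uM Ro-20-1724 for 0.5hr at room temperature. cAMP was measured by HTRF competition, 1hr.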

The target in experiment [16] is D(2) dopamine receptor (Homo sapiens) (UniProt P14416). Description: Dopamine D2 receptor (DRD2) small molecule antagonists, cell-based qHTS assay (AID 1963595; active = well fitted inhibition curve with a large enough effect in the signal ratio in the repeat runs, with a control signal flat; the % refers to the signal ratio; also: potency is read from the fitted curve at half-maximal effect). The essentials: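 HEK293 cells stably expressing DRD2, preincubated with 0.1 mM Ro20-1724 and compounds 10 min, were stimulated with 200 nM NKH477 plus 12 nM quinpirole for 30 min at room temperature; cAMP measured by HTRF (665/620 nm).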
D(2) dopamine receptor (Homo sapiens), sequence (P14416 whole entry, looked up): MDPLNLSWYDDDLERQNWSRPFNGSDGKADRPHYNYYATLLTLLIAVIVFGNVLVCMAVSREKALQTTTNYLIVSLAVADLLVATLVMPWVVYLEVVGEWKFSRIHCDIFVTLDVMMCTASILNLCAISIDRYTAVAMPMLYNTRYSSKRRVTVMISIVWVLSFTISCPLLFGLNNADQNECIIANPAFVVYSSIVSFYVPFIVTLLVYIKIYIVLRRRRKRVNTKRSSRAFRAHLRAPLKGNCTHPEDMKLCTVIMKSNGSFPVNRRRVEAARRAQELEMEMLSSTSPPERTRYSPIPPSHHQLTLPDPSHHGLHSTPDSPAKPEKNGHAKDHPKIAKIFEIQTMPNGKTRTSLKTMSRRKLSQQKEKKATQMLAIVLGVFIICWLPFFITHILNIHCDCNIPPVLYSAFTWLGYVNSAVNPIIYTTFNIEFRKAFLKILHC

A short description of experiment [17]: p53 small molecule agonists, cell-based qHTS assay with rat liver microsomes: qHTS cell viability counter screen (AID 1963580). Also: nearly all actives have a fitted effect of over 45% in size. An outline of the steps:
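p53RE-bla HCT-116 cells (4,000/well) rested 5 h at 37 C, then given Tox21 compounds in DMSO with rat liver microsomes (0.5 mg/mL final) plus NADPH (0.5 mg/mL final) for 16 h at 37 C. Viability read by CellTiter-Glo luminescence after 30 min at room temperature.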

In experiment [18] the target is D(2) dopamine receptor (Homo sapiens) (UniProt P14416). The experiment in a line: Dopamine D2 receptor (DRD2) small molecule agonists, cell-based qHTS assay (AID 1963594). Also: nearly all actives have a fitted effect of over 35% in size. The essentials:
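HEK293 cells stably expressing DRD2 were cultured 24 h at 37 C, then given Ro20-1724 (0.1 mM final) and compounds for 10 min at room temperature. NKH477 (200nM) was then added for 30 min. cAMP was read by HTRF.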

Experiment [19] concerns the target KiSS-1 receptor (Homo sapiens) (UniProt Q969F8). The experiment in a line: Human kisspeptin (KISS1R) small molecule agonists, calcium flux assay in KISS1R-HEK293 cells (AID 1920064; active = well fitted activation curve with a large enough effect in the repeat runs). The essentials: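 HEK293 cells stably expressing human KISS1R were loaded with calcium dye for 1 h at 37 C, then given compound; fluorescence (Ex/Em 480/540) was read kinetically for 3 min. Fifteen concentrations, triplicate.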

The nature of experiment [20]: p53 small molecule agonists, cell-based qHTS assay with human liver microsomes (AID 1963577).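 Also: p53 response element beta-lactamase reporter cells with liver microsomes plus NADPH.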 An outline of the steps:
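Steps: plate p53RE-bla cells, incubate 5 h at 37 C; add compound in DMSO; add microsomes (0.5 mg/mL final) and NADPH (0.5 mg/mL final); incubate 16 h at 37 C; add LiveBLAzer, 2 h RT; read fluorescence.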

Inconclusive results are not listed. The source made the active and inactive calls. Unless noted, calls follow the shape of the full dose curve.

Gonadotropin-releasing hormone receptor (Homo sapiens), sequence (P30968 whole entry, looked up): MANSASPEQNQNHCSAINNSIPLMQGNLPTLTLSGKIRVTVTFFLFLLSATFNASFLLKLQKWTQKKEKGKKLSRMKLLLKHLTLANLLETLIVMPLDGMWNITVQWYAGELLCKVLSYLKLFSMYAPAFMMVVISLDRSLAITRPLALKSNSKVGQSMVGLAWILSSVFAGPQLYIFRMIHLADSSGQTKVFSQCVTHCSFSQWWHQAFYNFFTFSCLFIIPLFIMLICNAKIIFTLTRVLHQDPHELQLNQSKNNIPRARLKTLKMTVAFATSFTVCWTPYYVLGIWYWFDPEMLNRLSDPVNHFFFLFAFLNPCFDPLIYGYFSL
Beta-2 adrenergic receptor (Homo sapiens), sequence (P07550 whole entry, looked up): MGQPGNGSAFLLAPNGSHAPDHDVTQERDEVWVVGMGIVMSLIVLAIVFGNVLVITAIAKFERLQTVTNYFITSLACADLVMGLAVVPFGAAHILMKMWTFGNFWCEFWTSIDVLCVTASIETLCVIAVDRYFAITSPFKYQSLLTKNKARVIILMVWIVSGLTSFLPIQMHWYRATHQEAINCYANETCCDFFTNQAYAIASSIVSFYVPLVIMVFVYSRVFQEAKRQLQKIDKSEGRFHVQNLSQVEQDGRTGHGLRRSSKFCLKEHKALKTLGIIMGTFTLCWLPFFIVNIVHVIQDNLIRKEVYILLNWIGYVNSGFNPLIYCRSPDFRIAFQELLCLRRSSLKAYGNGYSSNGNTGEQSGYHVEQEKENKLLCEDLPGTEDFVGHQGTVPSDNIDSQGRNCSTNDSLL
KiSS-1 receptor (Homo sapiens), sequence (Q969F8 whole entry, looked up): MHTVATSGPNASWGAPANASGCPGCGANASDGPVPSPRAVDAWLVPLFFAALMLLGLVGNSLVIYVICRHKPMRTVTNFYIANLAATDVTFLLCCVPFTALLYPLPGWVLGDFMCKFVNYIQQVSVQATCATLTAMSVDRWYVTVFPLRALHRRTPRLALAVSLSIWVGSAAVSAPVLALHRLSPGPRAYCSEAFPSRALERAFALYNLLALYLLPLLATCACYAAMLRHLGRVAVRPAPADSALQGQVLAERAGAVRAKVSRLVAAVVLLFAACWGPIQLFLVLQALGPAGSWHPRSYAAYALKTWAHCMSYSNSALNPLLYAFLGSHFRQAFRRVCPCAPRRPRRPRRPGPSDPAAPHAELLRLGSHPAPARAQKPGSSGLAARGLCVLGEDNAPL
5-hydroxytryptamine receptor 2A (Homo sapiens), sequence (P28223 whole entry, looked up): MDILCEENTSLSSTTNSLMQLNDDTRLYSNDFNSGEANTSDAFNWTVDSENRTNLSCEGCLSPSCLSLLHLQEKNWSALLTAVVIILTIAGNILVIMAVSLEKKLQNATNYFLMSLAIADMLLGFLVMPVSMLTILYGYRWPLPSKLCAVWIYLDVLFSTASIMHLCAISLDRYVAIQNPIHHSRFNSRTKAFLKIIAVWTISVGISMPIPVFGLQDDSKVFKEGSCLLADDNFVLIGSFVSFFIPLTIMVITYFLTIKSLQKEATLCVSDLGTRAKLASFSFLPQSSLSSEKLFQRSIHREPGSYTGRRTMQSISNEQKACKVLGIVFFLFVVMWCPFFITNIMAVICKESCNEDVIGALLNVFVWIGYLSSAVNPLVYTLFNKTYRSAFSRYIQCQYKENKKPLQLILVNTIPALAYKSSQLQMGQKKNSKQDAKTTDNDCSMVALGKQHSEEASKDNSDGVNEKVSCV

Take `COC(=O)CC(C)CCC=C(C)C` (stereo not given): the Potency in [1] was 68.6 µM (active); in [5], 45.8 µM (active). For the same compound, the Potency entry in [2], in [3], in [4], in experiment [6], in experiment [7] and in [8] was “inactive” in each case. Also, the Potency entry in experiment [9], in [10], in experiment [11], in [12], in experiment [13] and in experiment [14] was “inactive” throughout. In addition, the Potency entry in experiment [15] and in experiment [16] was “inactive” in each case.
Take `CCO[C@@H]1O[C@H](C(COCc2ccccc2)OCc2ccccc2)[C@H](OCc2ccccc2)[C@H]1O` (stereo not given in full): the Potency result in experiment [1], in [2], in experiment [3], in [5], in experiment [17] and in experiment [6] was “inactive” throughout. In addition, the Potency result in [8], in experiment [9], in experiment [10], in experiment [11], in [12] and in experiment [13] was “inactive” each time. Further, the Potency result in [14], in experiment [18] and in experiment [16] was “inactive” throughout.
As to `CN[C@H]1CC[C@@H](c2ccc(Cl)c(Cl)c2)c2ccccc21`, the Potency result in experiment [1], in [19], in [3], in experiment [20], in experiment [4] and in [5] was “inactive” in each case. The Potency entry in [17], in experiment [6], in experiment [7], in experiment [13], in experiment [14] and in experiment [18] was “inactive” throughout. Further, the Potency in [16] was 15 µM (active).
For the compound `CC(CN(C)C)CN1c2ccccc2CCc2ccccc21` (stereo not given), the Potency entry in [1], in experiment [19], in experiment [3], in experiment [20], in experiment [4] and in [5] was “inactive” each time. In addition, the Potency result in experiment [17], in [9], in experiment [11] and in experiment [18] was “inactive” in each case. For the same compound, the Potency in experiment [16] was 23.7 µM (active).
On to `CC1=NN(c2ccc(S(=O)(=O)O)cc2)C(=O)C1N=Nc1ccccc1` (stereo not given), for which the Potency result in experiment [1], in experiment [19], in [3], in experiment [20], in experiment [4] and in experiment [5] was “inactive” each time. Further, the Potency entry in [17], in [6], in experiment [7], in experiment [8], in [9] and in experiment [10] was “inactive” throughout. The Potency entry in experiment [11], in experiment [12], in experiment [13], in [14], in [18] and in [16] was “inactive” in each case.
Regarding `CCCCCCCC/C=C\CCCCCCCC(=O)N(C)CC(=O)O`, the Potency entry in experiment [2], in [19], in [3], in [20], in [4] and in experiment [5] was “inactive” in each case. Further, the Potency result in experiment [17], in [7], in experiment [8], in [10], in experiment [11] and in experiment [14] was “inactive” in each case. The Potency result in experiment [15], in experiment [18] and in [16] was “inactive” in each case.
For the compound `C[C@@H]1CC[C@H]2C(C)(C)[C@H]3C[C@@]12CC[C@@]3(C)O`, the Potency entry in [2], in [19], in [3], in [20], in experiment [4] and in experiment [5] was “inactive” in each case. In addition, the Potency result in experiment [17], in [6], in experiment [7], in experiment [8], in experiment [10] and in experiment [11] was “inactive” in each case. Besides, the Potency result in [12], in experiment [13], in experiment [14], in [18] and in [16] was “inactive” in each case.
